# From PubChem
# This excerpt belongs to a sample that is enriched for hits.
# KDM5B inhibitor: KDM5B demethylase inhibition; Q9UGL1; KDM5B demethylase, FDH-coupled NADH fluorescence (FDH is formaldehyde dehydrogenase); Potency, µM (series often up to 57.7 µM), most hits filed as inhibitors; actives 2.6% (n = 220,000); AID 1347165; active = well fitted inhibition curve with a large enough effect; also: 0% is about no effect; nearly all actives have a fitted effect of over 70% in size
# Target sequence (Q9UGL1 whole entry, looked up): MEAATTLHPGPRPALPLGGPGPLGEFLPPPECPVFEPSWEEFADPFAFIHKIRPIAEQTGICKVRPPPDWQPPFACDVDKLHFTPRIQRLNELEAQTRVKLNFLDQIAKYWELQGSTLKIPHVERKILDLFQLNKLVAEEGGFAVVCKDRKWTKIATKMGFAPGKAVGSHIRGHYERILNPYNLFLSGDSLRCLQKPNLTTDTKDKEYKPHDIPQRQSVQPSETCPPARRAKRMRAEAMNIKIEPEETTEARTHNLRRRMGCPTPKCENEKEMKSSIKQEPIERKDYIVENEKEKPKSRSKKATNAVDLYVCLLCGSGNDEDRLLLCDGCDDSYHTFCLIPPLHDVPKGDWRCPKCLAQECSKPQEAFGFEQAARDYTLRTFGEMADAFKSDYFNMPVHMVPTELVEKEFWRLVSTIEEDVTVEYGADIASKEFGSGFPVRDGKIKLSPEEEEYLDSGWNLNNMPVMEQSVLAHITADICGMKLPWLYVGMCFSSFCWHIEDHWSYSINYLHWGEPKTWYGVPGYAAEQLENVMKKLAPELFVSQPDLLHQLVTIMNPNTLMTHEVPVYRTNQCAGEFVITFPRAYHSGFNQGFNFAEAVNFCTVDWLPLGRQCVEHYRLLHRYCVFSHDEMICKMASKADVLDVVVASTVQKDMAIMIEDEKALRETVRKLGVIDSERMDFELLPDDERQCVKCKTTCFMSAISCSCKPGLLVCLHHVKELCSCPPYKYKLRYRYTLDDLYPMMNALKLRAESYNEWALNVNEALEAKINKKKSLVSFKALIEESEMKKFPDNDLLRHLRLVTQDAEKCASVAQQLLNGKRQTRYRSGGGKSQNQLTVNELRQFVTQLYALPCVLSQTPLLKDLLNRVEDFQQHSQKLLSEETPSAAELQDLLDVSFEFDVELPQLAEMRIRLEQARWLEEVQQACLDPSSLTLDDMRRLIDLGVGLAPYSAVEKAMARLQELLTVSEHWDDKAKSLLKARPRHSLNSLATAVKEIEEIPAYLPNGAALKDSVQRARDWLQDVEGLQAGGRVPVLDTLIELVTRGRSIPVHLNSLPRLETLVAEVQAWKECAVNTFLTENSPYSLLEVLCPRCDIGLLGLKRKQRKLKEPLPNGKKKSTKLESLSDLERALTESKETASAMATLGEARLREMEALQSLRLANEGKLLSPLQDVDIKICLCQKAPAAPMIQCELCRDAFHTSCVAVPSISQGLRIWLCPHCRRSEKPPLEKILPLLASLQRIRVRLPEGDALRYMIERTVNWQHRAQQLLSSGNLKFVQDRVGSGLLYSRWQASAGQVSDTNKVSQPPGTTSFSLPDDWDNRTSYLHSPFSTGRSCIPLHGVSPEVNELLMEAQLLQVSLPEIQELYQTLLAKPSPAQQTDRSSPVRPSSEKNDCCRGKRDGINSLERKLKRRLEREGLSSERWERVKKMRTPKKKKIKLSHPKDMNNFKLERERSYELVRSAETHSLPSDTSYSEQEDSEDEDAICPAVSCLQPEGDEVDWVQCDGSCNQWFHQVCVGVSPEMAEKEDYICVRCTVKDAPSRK
#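 Compound dilutions met 200 nM (final) KDM5BΔAP for 10 min at room temperature before substrate addition. The substrate mix held 12.5 µM H3K4me3 with cofactors 25 µM α-ketoglutarate and 50 µM Fe²⁺. NADH signal gain over 30 min defined activity.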
# An asterisk follows results filed as active; i = inactive. Potency is read from the fitted curve at half-maximal effect.
SMILES,KDM5B inhibitor
Cc1ccccc1NC(=O)c1sc2nc3c(cc2c1N)CN(C(C)C)CC3,i
CCN(CC)C(=O)[C@@H]1C[C@H](N)CN1C(=O)c1cc2ccccc2n(C)c1=O,32µM*
CC(C)C[C@@H]1N[C@H](C(=O)O)Cc2cn(Cc3nccn3C)c3cccc1c23,32µM*
COCC(=O)Nc1nc2c(s1)C[C@@H]1[C@](C)(CO)[C@H](O)CC[C@@]1(C)[C@@H]2CC(=O)NCc1ccc(OC)cc1,i
O=C(CSc1ncc(C(F)(F)F)cc1Cl)N1CCc2ccccc21,i
C=CCO[C@@H]1C[C@H]2C(=O)Nc3ccc(-c4ccc(F)cc4F)cc3C(=O)N2C1,i
Cc1ccc(NC(=O)CN(C)C(=O)CCc2ncc(-c3ccccc3)o2)cc1,i
Cc1cccc(CSc2nnc(COc3ccc(Cl)c(C)c3)n2C)c1,i
O=C(CCc1ccccc1)N1CCC(Oc2cnc3c(ccn3-c3cncnc3)c2)CC1,i
COCC(=O)Nc1ccc(-c2noc([C@@H]3CCCN3Cc3cccnc3)n2)cn1,i
O=C(NCCc1ccc(Cl)cc1)c1ccc2c(=O)n(-c3ccccc3)c(=O)[nH]c2c1,i
C/C=C/C=C/C(=O)NC1CCCc2ccccc21 (stereo not given),i
C=C(Cl)COc1ccccc1C(N)=O,i
O=C1Nc2ccccc2CN(Cc2ccc(Cl)cc2)C12CCNCC2,i
Cc1ccc(C(CNC(=O)c2oc3ccc(F)cc3c2C)N(C)C)o1 (stereo not given),i
CC(=O)NC1(C)CCN(Cc2cnc(-c3cccc(N(C)C)c3)s2)CC1,i
COc1ccc(C(=O)N2CCC(C3CCN(C)CC3)C2)cc1F (stereo not given),i
COc1cccc([S+](=O)([O-])N2CCCC3(COc4ccccc4C(=O)N3)C2)c1 (stereo not given),25µM*
CCCCn1c(N)c(N(C(=O)c2cc3c(s2)CCC3)C2CCCC2)c(=O)[nH]c1=O,i
O=C(Cc1c(F)cccc1Cl)N[C@@H]1CCOC[C@H]1OCCO,i
O=C(COc1ccccc1)N1CCNc2cnc(Nc3cccc(F)c3)nc2C1,35µM*
CC(=O)Nc1ccc(S(=O)(=O)N2Cc3ccccc3OC3(CCN(C(=O)NC(C)C)CC3)C2)cc1,i
O=C1CC2(CCN(c3cncc(C(=O)N4CCCCC4)n3)C2)C(=O)N1 (stereo not given),28µM*
CCOc1ccccc1CN1CCC2(CCN(C(=O)Nc3ccccc3)CC2)Oc2ccccc21,i
C[C@H](Nc1ccc(C(F)(F)F)cc1[N+](=O)[O-])C(=O)OCC(=O)NC12CC3CC(CC(C3)C1)C2,i
SMILES,KDM5B inhibitor
COc1ccc(SCC(=O)Nc2ccc(C(=O)N(C)C)cc2)cc1,i
CCC(C)NC(=O)c1cc2n(n1)CC(c1ccc3c(c1)OCO3)OC2 (stereo not given),i
CCc1noc(-c2cccn3c(CNC(=O)COc4ccccc4)nnc23)n1,32µM*
O=C1NC2(CCN(Cc3ccccc3)C2)COc2ccccc21 (stereo not given),40µM*
CC(C)OC(=O)COc1ccc2c(-c3cc4ccccc4oc3=O)cc(=O)oc2c1,i
COc1ccc(C(C)NC(=O)C2CCN(c3cc(C(F)(F)F)ncn3)CC2)cc1 (stereo not given),i
O=C(Cn1ccn2nc(-c3ccc(F)cc3)c(CO)c2c1=O)NCc1ccc(F)cc1F,i
Cc1nn2c(c1-c1ccccc1OCc1ccccc1)N(C(=O)C1CCOCC1)CCC2,i
N#Cc1ccc(-c2csc(-c3ccncc3)n2)cc1,i
Cc1cccc(-c2nnn3c2nc(NCCC(C)C)c2ccccc23)c1,i
CC(C)n1nnnc1SCCS(=O)(=O)c1cc(Cl)ccc1Cl,i
Cc1ccc(-c2ccc3nnc(CNC(=O)c4nccc5ccccc45)n3n2)cc1,32µM*
N#Cc1c(N)n[nH]c1CCCNC(=O)c1cn(Cc2ccccc2)nc1-c1ccccc1,i
COCCNC(=O)c1nc(-c2c(C)cccc2C)c2ccccn12,35µM*
O=C(Nc1c(-c2ccc(F)cc2)nc2ccccn12)c1ccccc1F,i
CC1=C[C@@H](CN2CCN(c3ccccn3)CC2)[C@H](C(C)C)C[C@H]1Cc1nnc(-c2ccc([N+](=O)[O-])cc2)o1,i
CCCC(C)N1CC2(CCN(C(=O)c3ccc(C(C)=O)s3)CC2)OC1=O (stereo not given),i
O=C(N[C@H]1CCN2C(=O)c3cc(Br)ccc3NC(=O)[C@@H]2C1)C1CCNCC1,i
O=C(O)c1cc(-c2cccs2)nc2ccc(Cl)cc12,i
NC(=O)C1CCN(Cc2nc(-c3cccs3)no2)CC1,i
Clc1ccc(N/N=C/C(Br)=C/c2ccccc2)cc1,i
COc1cc(C(=O)N2CC[C@@]3(O)CCN(S(C)(=O)=O)C[C@H]3C2)ccn1,i
COc1ccc(-c2nc3scc(CCNC(=O)Cc4ccc(F)cc4)n3n2)cc1,i
CC(=O)Nc1ccc(C(=O)CSc2ncnc3sccc23)cc1,i
CN(Cc1cccc(C(F)(F)F)c1)Cc1nc(-c2ccccc2)no1,i
SMILES,KDM5B inhibitor
Cc1ccc(CNCc2cccs2)s1,i
CC(C)CC(=O)NN=C1CCC(C(C)(C)C)CC1 (stereo not given),i
Cc1ncsc1C(=O)N1CCCn2nc(C)c(-c3ccccc3-c3ccccc3)c21,i
CCOc1ccc(NC(=O)c2cc3c(N4CCSCC4)nc(C)cn3n2)cc1,4µM*
CC(Sc1ncnc2ccccc12)C(=O)NC(N)=O (stereo not given),i
Cc1oc(-c2ccccc2)nc1CC(=O)Nc1ccccc1-c1ccccc1,i
CCOc1ccc(S(=O)(=O)[C@H]2CS(=O)(=O)C[C@@H]2NCc2ccco2)cc1,i
O=C(C1CC(=O)N(C2CC2)C1)N1CCC(Oc2cccnc2)CC1 (stereo not given),i
Cc1noc(C)c1-c1cc2c(cc(C)n2CCN(C)C)c(-c2cccnc2)n1,32µM*
CC(=O)N1CCc2[nH]cnc2C12CCN(C(=O)Cn1nccc1C)CC2,i
CC(NC(=O)c1ccc2ccccc2n1)c1ccc(Cl)c(Cl)c1 (stereo not given),i
COc1ccc(-c2nc(-c3ccccc3)nc3c2CN(C(=O)Cc2cccc(Cl)c2)CC3)cc1,i
O=C(CCc1nc2ccccc2s1)NCC1Cn2cccc2CN1Cc1ccccc1 (stereo not given),25µM*
COc1cccc(C(=O)N2CCCC(c3[nH]ccc3C(N)=O)C2)c1OC (stereo not given),i
COc1ccc2c(C)cc(SCC(=O)N3CCCCCC3)nc2c1,i
Cc1cc(C(=O)NCC(C)C)c2c(C3CCCN3)noc2n1 (stereo not given),i
CC1CCCCN1S(=O)(=O)c1ccc(C(=O)Nc2ccc(Cl)c3ncsc23)cc1 (stereo not given),i
COc1ccc(Cc2nc3nccc(-c4ccc(F)cc4OC)n3n2)cc1,18µM*
CN(C)CCNC(=O)c1ccc2c(=O)n3c(nc2c1)CCCCC3,i
COCc1ccc2c(c1)c(OC(C)(C)C(=O)NC1CCOCC1)nn2CCC(C)C,40µM*
COc1ccccc1CNC(=O)c1cc2n(n1)CC(c1ccc3c(c1)OCO3)OC2 (stereo not given),25µM*
O=C(c1ccco1)N1CCC(N2CCCC(C(=O)N3CCCC3)C2)CC1 (stereo not given),i
Cc1ccc(NC(=O)C(C#N)C(=O)CCC(C)C)c(C)c1 (stereo not given),i
